This excerpt belongs to a sample that is enriched for hits.
Pf Dd2 growth – qHTS Primary assay for Inhibitors of Plasmodium falciparum Dd2 growth in vitro. P. falciparum Dd2 growth, SYBR Green, 72 h. Potency, µM (top dose mostly 28.9 µM), actives largely listed as inhibitors. 120,000 tested, 4.3% active. AID 1347417, 2020; active = well fitted inhibition curve with a large enough effect; also: nearly all actives have a fitted effect of over 65% in size
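Readout: SYBR Green fluorescence, 485 nm excitation, 535 nm emission, after ~16 h lysis at 37C. Before that, Dd2-infected red cells (2.5% hematocrit) grew 72 h with compound, 29 uM top final concentration.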
Each line names hits and unclear results; the compound was inactive in the other large screens.

Cc1cc(C)nc(NS(=O)(=O)c2ccc(NC(=O)COc3ccc(Cl)cc3C)cc2)n1	none
CCOC(=O)c1ccc(NC(=O)C2CCCN(c3ccc(Sc4ccc(C)cc4)nn3)C2)cc1 (configuration not stated)	Pf Dd2 growth 5.6µM
COc1ccc(-c2nc3n(n2)C(c2ccc(O)cc2)C(C(=O)Nc2cccnc2)=C(C)N3)cc1OC (configuration not stated)	none
CCOC(=O)N1CCc2c(sc3c2c(=O)n(Cc2ccccc2)c(=O)n3CC(=O)Nc2cccc(CC)c2)C1	Pf Dd2 growth 7.1µM
COc1cccc(C(=O)NCC2CCCN(Cc3nc4ccccc4[nH]3)C2)c1OC (configuration not stated)	none
Cc1cc(C)c(C(=O)N2CCC(=O)N(CC3CC3)C(C(C)C)C2)cc1C (configuration not stated)	none
COc1ccc(CN2C(=O)[C@@H]3C[C@@H](O)CN3C3(CN(C4CCCCC4)C3)C2=O)cc1	none
O=C(c1ccco1)N1CC[C@@H]2[C@@H](CCC(=O)N2CCc2ccccn2)C1	none
O=C(O)C1CCc2nc(N3CCN(C(=O)C4CCC4)CC3)sc2C1 (configuration not stated)	none
CC1(C)C(=O)N(Cc2ccccc2)[C@H]2CN(Cc3cccc(C(=O)O)c3)C[C@H]2[S+]1(=O)[O-]	none
CC[C@@]1(C(=O)O)C[C@H](C(=O)NC(CO)CO)[C@H](c2ccc(F)cc2)N1C	none
Cc1ccc(-c2nc3ccccc3s2)cc1NC(=O)COc1ccccc1	none
CN(C)CC(O)c1cc2n(n1)CCN(C(=O)CCc1ccc(=O)[nH]n1)C2 (configuration not stated)	none
CC(CCc1ccccc1)NC(=O)Cn1ncc2c3ccccc3n(Cc3ccccc3F)c2c1=O (configuration not stated)	none
Cc1noc([C@@H]2CC(F)(F)CN2C(=O)c2ccoc2C)n1	none
COc1ncc(-c2cc3c(nc2OC)nc(CCc2ccccc2)n3C)cn1	Pf Dd2 growth 7.94µM
Cc1ncccc1C(=O)N1CCC(N2CC3CC(C2)[C@H]2CCCC(=O)N2C3)CC1 (some centres not stated)	none
Cc1cnc(C(=O)N2CCC(C3CCN(S(C)(=O)=O)CC3)C2)cn1 (configuration not stated)	none
O=C(NCc1nnc2c(-c3nc(C4CC4)no3)cccn12)c1cc(F)ccc1F	none
COc1ccccc1CCN1CCCC(CN(C)C(=O)C(=O)c2cccn2C)C1 (configuration not stated)	Pf Dd2 growth 14µM
CCN(CC)S(=O)(=O)c1ccc(C(=O)NCCSc2c(-c3ccc(C)cc3)[nH]c3ccccc23)cc1	Pf Dd2 growth 10µM
CC1CCCCN1C(=O)c1cc(-c2ccc(Br)cc2)on1 (configuration not stated)	none
O=C(CC1CCCC1)N1CCC(N2C(=O)C(O)C23CCCCC3)CC1 (configuration not stated)	none
COc1cc(C2CC(=O)Nc3c2c(C)nn3-c2nc(C)cc(C)n2)cc(OC)c1O (configuration not stated)	none
COc1cc(OC)cc(C(=O)NCC2CCCN(Cc3cnn(C)c3C)C2)c1 (configuration not stated)	none
O=C1N(Cc2ccccc2)c2ccccc2C12CCN([S+](=O)([O-])c1ccccc1)C2 (configuration not stated)	none
CC1CCN(S(=O)(=O)c2ccc3c(c2)oc(=O)n3CC(=O)O)CC1	none
OC1(c2csc(CN3CCc4ccccc4C3)n2)CCN(CC2CCCCC2)CC1	Pf Dd2 growth 3.2µM
Cc1c(F)cccc1NC(=O)N1CCC(OC2CCN(Cc3ccccc3)CC2)CC1	Pf Dd2 growth 4.47µM
CC(C)NC(=O)N1CCN(C(=O)C2CCCCC2)[C@@H](C(=O)N[C@@H](CC2CCCCC2)C(N)=O)C1	none
CCc1cccc(NC(=O)Cn2c(Nc3cc(C)cc(C)c3)nc(C)cc2=O)c1	none
COc1ccc(Cl)cc1C(=O)NCc1nnc2cc(-c3nc(C(C)C)no3)ccn12	none
Cc1noc(C)c1-c1cc2cc(CNC3CC3)oc2c(NC2CCN(C)CC2)n1	none
CCOC(=O)N1CCc2c(sc(NCc3sccc3C)c2C(=O)Nc2cc(Cl)ccc2OC)C1	none
O=C(C1=NOC2CN(C(=O)C3CC3)CC12)N1CCN(c2ncccn2)CC1 (configuration not stated)	none
Cc1noc(-c2ccn3c(CNC(=O)c4ccco4)nnc3c2)n1	none
O=C(c1ccccc1)N1CC(Oc2ccc(F)c(F)c2)C1	none
CC(C)(C)c1ccnc(N[C@H]2CO[C@H]3[C@@H]2OC[C@@H]3NC(=O)NCc2ccccc2)n1	Pf Dd2 growth 5.01µM
O=C(c1ccc(F)cc1)N1CCC2(CC1)NC(=O)N(c1ccccc1Cl)N2	none
Cc1noc(C)c1CC(=O)NCC1CCN(c2cc(-c3ccc(F)cc3)[nH]n2)CC1	none
CC(C)C(=O)N1Cc2ccccc2CC2(CCCCN2Cc2ccncc2)C1 (configuration not stated)	Pf Dd2 growth 8.91µM
COC1CCC12CCN(C(=O)NC1CCCCC1)CC2 (configuration not stated)	none
O=C([C@@H]1C[C@H](F)CN1C(=O)Nc1ccc(Br)cc1)N1CCCCC1	none
O=C(NCc1ccccn1)C1CCN(Cc2cc3n(n2)CCNC3)CC1	none
COc1ccc(CC2CN(C(=O)c3cccnc3SC)CCO2)cc1 (configuration not stated)	none
CCn1ccc(C(=O)N2CCC3(CC2)CC(N(Cc2ccccc2)C2CC2)CCO3)n1 (configuration not stated)	none
Cc1noc(-c2ccn3c(CNC(=O)c4ccc(F)cc4Cl)nnc3c2)n1	none
CCOc1ccc(NC(=O)Cn2c(C)cc3nc4n(c(=O)c32)CCCC4)cc1	none
COCC1CN(C(=O)NCCc2ccccc2)CC12CCNCC2 (configuration not stated)	none
COC1CCN(C(=O)c2cnc3c(c2)N(Cc2ccccc2)CCC3)CC1	none
COc1ccc(CNc2ncnc3c2CN(C2CCCNCC2)C(=O)CN3C)cc1OC (configuration not stated)	none
COc1ccc(C(=O)Nc2cc(NC(=O)c3ccco3)ccc2OC)cc1Cl	none
COc1ccc(CNC(=O)N2CCCC(c3nn(C)c(=O)n3C3CCCC3)C2)cc1 (configuration not stated)	none
COc1ccccc1N1CCN(C2CCCN(C3CCN(Cc4ccccc4)CC3)C2)CC1 (configuration not stated)	Pf Dd2 growth 12.6µM
O=C(c1ccc(Cl)cc1)N1CC2(CCN(CC3CCCCC3)CC2)Cc2ccccc21	Pf Dd2 growth 5.6µM
CCCNC(=O)NC[C@@H]1C=C(C)[C@H](Cc2nc3ccc(OC)cc3[nH]2)C[C@H]1C(C)C	Pf Dd2 growth 10µM
COCCNC(=O)[C@@H]1C[C@H](Oc2ccccc2)CN1C(=O)CCc1nc2ccccc2[nH]1	none
Cc1cccc(N2CCN(c3nc4ccccc4c(=O)n3-c3ccc(Cl)cc3)CC2)c1C	none
Cc1noc(C)c1-c1cc2cc(CO)oc2c(NCC2CCOCC2)n1	none
CCNC(=O)c1c(C)oc2c1CN(Cc1ccc(Br)o1)CC2	Pf Dd2 growth 7.94µM
COc1cncc(Nc2cnc3ccc(-c4ccccc4OC)nn23)c1	Pf Dd2 growth 2.5µM
O=C1CCN(C(=O)C2CCN(C(=O)C3CCC3)CC2)CCCCCCN1	none
Cc1oc(C(O)c2ccccc2F)nc1C(=O)N1CCN(c2ccccn2)CC1 (configuration not stated)	none

Assay outcomes from PubChem.
